Unmarked numbers belong to inactive results. Records with an inconclusive call do not appear. Activity calls are given as the source filed them. Unless noted, the call rests on the fitted dose curve; in most records, active means well fitted curve in the direction sought with a large enough effect in the repeat runs; inconclusive means weak or mixed curves; inactive means no such curve, though single readings can be large; an effect the other way counts as inactive or inconclusive.

A short description of assay [1]: qHTS assay to identify small molecule antagonists of the estrogen related receptor (ERR) signaling pathway from Tox21 library - cell viability counter screen (AID 1224834). Further: nearly all actives have a fitted effect of over 30% in size. In outline: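 ERR reporter cells, 2,000 per well, rested 6 h, then exposed to compound in DMSO for 17.5 hours at 37 C. Viability read as fluorescence after 30 min with CellTiter-Fluor.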
A general note: qHTS replaces the single test concentration by a dilution series.

The nature of assay [2]: qHTS assay to identify small molecule agonists of the constitutive androstane receptor (CAR) signaling pathway - cell viability counter screen (AID 1224836). Further: nearly all actives have a fitted effect of over 45% in size. In outline:
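Counter screen multiplexed with the CAR reporter readout: HepG2 cells co-transfected with hCAR and the CYP2B6-2.2kb construct receive a 15-concentration compound series and 0.75 uM PK11195 (final), then CellTiter-Fluor fluorescence is read after 23 h.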

Assay [3] is described as follows: qHTS assay to identify small molecule antagonists of the constitutive androstane receptor (CAR) signaling pathway - cell viability counter screen (AID 1224837). Further: nearly all actives have a fitted effect of over 45% in size. In outline:
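HepG2 cells stably carrying hCAR and CYP2B6-2.2kb reporter, stimulated with 50 nM CITCO and compounds at 15 concentrations for 23 h at 37 C. Viability measured by CellTiter-Fluor fluorescence.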

Assay [4] concerns the target Nuclear receptor subfamily 1 group I member 3 (Homo sapiens) (UniProt Q14994). Put plainly: qHTS assay to identify small molecule antagonists of the constitutive androstane receptor (CAR) signaling pathway (AID 1224838). Further: nearly all actives have a fitted effect of over 40% in size. Further: potency means the concentration at half of the fitted maximal effect. In outline: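 HepG2 cells stably carrying hCAR and a CYP2B6-2.2kb luciferase reporter, seeded 4 hrs before compound (15 concentrations). Stimulated with 50 nM CITCO for 24 hr at 37 C. ONE-Glo luminescence read after 30 min at room temperature.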

The target is the same in assay [5]. Kind of assay: qHTS assay to identify small molecule agonists of the constitutive androstane receptor (CAR) signaling pathway (AID 1224839). Further: nearly all actives have a fitted effect of over 15% in size. Further: potency means the concentration at half of the fitted maximal effect. In outline:
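A 15-concentration quantitative screen uses HepG2 cells co-transfected stably with human CAR and CYP2B6-2.2kb reporter. Treatment lasts 24 h with 0.75 uM PK11195 final present; ONE-Glo luminescence is the signal.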

Assay [6] can be described thus: qHTS assay to identify small molecule antagonists of the estrogen related receptor signaling pathway with the pleiotropic PPARgamma coactivator (PGC) from Tox21 10K library - cell viability counter screen (AID 1224840; active means well fitted cell-killing curve with a large enough effect in the repeat runs, not every such curve was filed as active; further: nearly all actives have a fitted effect of over 40% in size; further: potency means the concentration at half of the fitted maximal effect). In outline: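 PGC/ERR cells (2,000/well) plated 6 h, then compound-treated for 17.5 h at 37 C. Viability measured by CellTiter-Fluor fluorescence after 30 min at 37 C, multiplexed with the pathway assay.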

Assay [7] is described as follows: qHTS assay to identify small molecule agonists of the hypoxia (HIF-1) signaling pathway - cell viability counter screen (AID 1224844; calls by dose curve; further: nearly all actives have a fitted effect of over 50% in size). In short, it runs like this:
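HRE-bla ME-180 cells, 2,000/well in 0.5% dialyzed FBS medium, treated 17 h at 37C with compounds. Viability read in the same wells as the bla reporter, by CellTiter-Glo luminescence after 30 min at room temperature.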

Assay [8] can be described thus: qHTS assay to identify small molecule agonists of H2AX (AID 1224845; active means well fitted activation curve with a large enough effect in the signal ratio in the repeat runs, not every such curve was filed as active; the % refers to the signal ratio). In outline: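 Phospho-H2AX Ser139 measured by HTRF (ex 320 nm; em 665 and 620 nm) after 24 hr antibody incubation. Compounds, 15 concentrations, 0.76% DMSO, were applied to CHO-K1 cells for 3hr at 37C before lysis.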
The nature of assay [9]: qHTS assay to identify small molecule agonists of the hypoxia (HIF-1) signaling pathway (AID 1224846; active means well fitted activation curve with a large enough effect in the signal ratio in the repeat runs, not every such curve was filed as active; the % refers to the signal ratio). In short, it runs like this: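 HRE-bla ME-180 beta-lactamase reporter cells in medium with 0.5% dialyzed FBS, pre-incubated 5 h then exposed to compounds 17 h at 37C, 5% CO2; reporter induction read with CCF4-AM FRET substrate.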
The nature of assay [10]: qHTS assay to identify small molecule agonists of H2AX - cell viability counter screen (AID 1224847; calls by dose curve; further: top concentration of the series differs between compounds; nearly all actives have a fitted effect of over 30% in size). In outline:
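We seed wild-type CHO-K1 cells overnight, treat them for 3 hr at 37C with compounds in 15-concentration series, and quantify remaining viability by CellTiter-Glo luminescence.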

Assay [11] is described as follows: qHTS RealTime-Glo MT Cell Viability Assay in HepG2 cells - 24 hour (AID 1224867). Further: nearly all actives have a fitted effect of over 50% in size. In short, it runs like this: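 Real-time, nonlytic viability: 600 HepG2 cells/well mixed with NanoLuc enzyme plus prosubstrate; 5 h settle, compound (DMSO) added by pintool; luminescence monitored over 40 h at 37 C.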
Assay [12] can be described thus: A CellTox Green Cytotoxicity Assay to monitor cytotoxicity in HEK293 cells - 0 hour (AID 1224869). Further: nearly all actives have a fitted effect of over 50% in size. In outline: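 HEK293 cells, 600/well, were preincubated 5 hours and then exposed to compounds at 37 C for up to 40 hours. A cell-impermeant cyanine dye staining dead-cell DNA was read by fluorescence at 0, 8, 16, 24, 32 and 40 h time points.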
Assay [13] can be described thus: qHTS RealTime-Glo MT Cell Viability Assay in HepG2 cells - 40 hour (AID 1224870). Further: nearly all actives have a fitted effect of over 50% in size. In outline:
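Real-time viability: cells seeded at 600 per well together with NanoLuc and cell-permeant prosubstrate, compounds added after 5 h incubation. Luminescence tracked at 0, 8, 16, 24, 32 and 40 h of exposure.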

Assay [14] concerns the target Luciferin 4-monooxygenase (Photinus pyralis) (UniProt P08659). Kind of assay: qHTS assay to identify small molecule inhibitors of firefly luciferase (AID 1224835). Further: nearly all actives have a fitted effect of over 25% in size. In outline:
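Inhibition of purified Photinus luciferase is measured by luminescence. Substrate levels (D-luciferin, ATP) sit at their KM values. Each compound is tested in a concentration series.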

Assay [15] can be described thus: qHTS RealTime-Glo MT Cell Viability Assay in HEK293 cells - 32 hour (AID 1224868). In outline:
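Cells + reagent dispensed (600 cells/well, HEK293) → 5 h at 37 C/5% CO2 → 23 nL compound in DMSO pinned → 40 h at 37 C → luminescence read at 0, 8, 16, 24, 32, 40 h.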

Assay [16] deals with Thyrotropin receptor (Homo sapiens) (UniProt P16473). Kind of assay: qHTS assay to identify small molecule agonists of the thyroid stimulating hormone receptor (TSHR) signaling pathway (AID 1224843; calls by dose curve; further: nearly all actives have a fitted effect of over 45% in size). In short, it runs like this: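 HEK293 cells stably bearing the thyrotropin receptor were plated at 800 cells/well and challenged with compound (30 min, RT). Accumulated cAMP was quantified via cAMP-d2 competing for cryptate-tagged antibody.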
Chain of Thyrotropin receptor (Homo sapiens) (P16473 whole entry, looked up): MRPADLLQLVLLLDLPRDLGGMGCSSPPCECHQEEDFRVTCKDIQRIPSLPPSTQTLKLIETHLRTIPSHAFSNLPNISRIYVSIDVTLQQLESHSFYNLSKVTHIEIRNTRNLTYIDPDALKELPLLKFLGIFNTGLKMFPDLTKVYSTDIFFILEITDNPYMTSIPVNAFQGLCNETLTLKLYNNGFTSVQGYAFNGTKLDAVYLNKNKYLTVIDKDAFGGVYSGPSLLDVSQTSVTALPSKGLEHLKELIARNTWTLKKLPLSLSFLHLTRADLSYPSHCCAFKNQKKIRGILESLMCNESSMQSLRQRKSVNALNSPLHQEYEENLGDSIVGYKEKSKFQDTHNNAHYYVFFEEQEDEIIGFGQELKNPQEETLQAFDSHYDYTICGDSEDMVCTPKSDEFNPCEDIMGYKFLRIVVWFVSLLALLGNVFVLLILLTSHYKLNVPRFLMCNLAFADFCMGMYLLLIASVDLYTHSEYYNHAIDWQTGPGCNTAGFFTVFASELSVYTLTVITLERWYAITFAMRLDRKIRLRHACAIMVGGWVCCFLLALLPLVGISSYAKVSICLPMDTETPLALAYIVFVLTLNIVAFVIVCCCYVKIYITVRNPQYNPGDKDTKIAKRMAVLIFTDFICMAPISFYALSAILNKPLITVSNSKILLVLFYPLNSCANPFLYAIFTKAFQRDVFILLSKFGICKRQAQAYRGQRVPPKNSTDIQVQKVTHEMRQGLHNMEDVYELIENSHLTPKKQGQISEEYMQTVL

Assay [17] can be described thus: qHTS assay to identify small molecule antagonists of the estrogen related receptor signaling pathway with the pleiotropic PPARgamma coactivator (PGC) from Tox21 10K library (AID 1224841; call rule not given here). In short, it runs like this:
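PGC/ERR cell line, 2,000 cells/well, pre-incubated 6 hours at 37 C, then exposed to compounds for 18 hours at 37 C; luciferase read with One-Glo luminescence after 30 min at room temperature.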

A short description of assay [18]: qHTS assay to identify small molecule agonists of the estrogen related receptor signaling pathway with the pleiotropic PPARgamma coactivator (PGC) from Tox21 10K library (AID 1224842). Further: nearly all actives have a fitted effect of over 15% in size. In short, it runs like this: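 Luminescence from One-Glo (30 min, room temperature) measured after PGC/ERR cells had 18 h at 37 C with pinned compound (23 nL in DMSO). Cells had been seeded at 2,000 per well and pre-incubated 6 h.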

Assay [19] in a line: qHTS assay to identify small molecule antagonists of the estrogen related receptor (ERR) signaling pathway from Tox21 library (AID 1224848). Further: nearly all actives have a fitted effect of over 50% in size. In outline:
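Reading was by luminescence 30 min after ONE-Glo addition. Before that, ERR cells at 2,000 per well had rested 6 h at 37 C/5% CO2 and then received pin-tooled compounds in DMSO for 18 h at 37 C.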

Assay [20] is described as follows: qHTS assay to identify small molecule agonists of the estrogen related receptor (ERR) signaling pathway from Tox21 library (AID 1224849; calls by dose curve; further: nearly all actives have a fitted effect of over 15% in size). The note with it: ERR reporter cell line, ONE-Glo luciferase, 18 h; at 92.4 µM (top of the series) unless noted. In outline: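 ERR reporter cells (NTP line) pre-incubated 6 hours at 37 C, then exposed to compounds for 18 hours at 37 C. ONE-Glo luciferase luminescence was read after 30 minutes at room temperature.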
On the % scale 0 is the no-effect control and ±100 the full control effect.

Chain of Nuclear receptor subfamily 1 group I member 3 (Homo sapiens) (Q14994 whole entry, looked up): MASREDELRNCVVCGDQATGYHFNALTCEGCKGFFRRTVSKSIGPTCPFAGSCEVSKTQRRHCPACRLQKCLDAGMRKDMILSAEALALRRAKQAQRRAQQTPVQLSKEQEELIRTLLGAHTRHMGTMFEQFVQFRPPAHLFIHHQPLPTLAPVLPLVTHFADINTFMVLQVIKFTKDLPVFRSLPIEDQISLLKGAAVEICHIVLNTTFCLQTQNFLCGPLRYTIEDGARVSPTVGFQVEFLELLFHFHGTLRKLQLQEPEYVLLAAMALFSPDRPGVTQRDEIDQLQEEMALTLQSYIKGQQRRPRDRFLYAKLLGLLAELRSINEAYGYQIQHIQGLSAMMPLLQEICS
Chain of Luciferin 4-monooxygenase (Photinus pyralis) (P08659 whole entry, looked up): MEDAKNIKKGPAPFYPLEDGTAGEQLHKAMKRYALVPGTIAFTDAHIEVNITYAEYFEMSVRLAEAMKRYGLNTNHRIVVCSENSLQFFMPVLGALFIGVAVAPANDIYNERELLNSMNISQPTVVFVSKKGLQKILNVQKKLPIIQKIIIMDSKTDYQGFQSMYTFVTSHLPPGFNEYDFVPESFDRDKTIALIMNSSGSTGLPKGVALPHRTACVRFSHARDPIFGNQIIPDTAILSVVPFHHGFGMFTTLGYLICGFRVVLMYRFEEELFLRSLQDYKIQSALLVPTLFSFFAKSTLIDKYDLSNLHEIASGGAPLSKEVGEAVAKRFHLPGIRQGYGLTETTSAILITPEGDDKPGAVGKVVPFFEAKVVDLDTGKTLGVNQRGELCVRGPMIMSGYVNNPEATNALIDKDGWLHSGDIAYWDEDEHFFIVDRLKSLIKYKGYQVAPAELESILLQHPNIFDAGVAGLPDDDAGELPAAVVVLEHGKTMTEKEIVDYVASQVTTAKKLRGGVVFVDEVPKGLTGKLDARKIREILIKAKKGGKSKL

With `CC1(C)CON(Cc2ccccc2Cl)C1=O`, the Potency entry in assay [1], in [2], in assay [3], in [4], in assay [6] and in [7] was “inactive” in each case. The Potency result in assay [8], in assay [10], in assay [11], in assay [12] and in [13] was “inactive” in each case. Further, in [5], the Potency is 48.6 µM (active). Also, the outcome in [9] was inactive.
Take `N#CCCC#N`: the Potency result in assay [1], in [14], in [2], in assay [6], in assay [7] and in [8] was “inactive” throughout. The Potency result in assay [10], in assay [11], in assay [15], in [12] and in assay [13] was “inactive” in each case. Further, in assay [9], the compound was called inactive.
In the case of `O=C(O)c1cccc(Cl)c1`, the Potency result in assay [1], in assay [2], in assay [3], in assay [4], in assay [5] and in assay [6] was “inactive” throughout. The Potency result in assay [16], in [7], in [8], in [10], in assay [11] and in assay [15] was “inactive” in each case. For the same compound, the Potency entry in assay [13] is “inactive”. Besides, the call in assay [9] was inactive.
With `BrCCCCCCBr`, the Potency entry in assay [1], in assay [2], in [3], in assay [4], in assay [5] and in [6] was “inactive” throughout. Besides, the Potency result in assay [16], in assay [7], in assay [8], in [10], in assay [11] and in assay [12] was “inactive” in each case. Further, in assay [13], the Potency result is “inactive”. Besides, in assay [9], the call was inactive.
For the compound `Cc1ccccc1CO[C@@H]1C[C@@]2(C(C)C)CC[C@]1(C)O2`, the Potency entry in assay [1], in [14], in assay [2], in assay [4], in [5] and in assay [6] was “inactive” in each case. The Potency entry in assay [7], in assay [11], in assay [15], in assay [12] and in assay [13] was “inactive” throughout. Besides, the compound was called inactive in assay [9].
For `Cc1nc(N)nc(N)n1`, the Potency result in assay [1], in assay [2], in [3], in assay [4], in assay [5] and in [6] was “inactive” in each case. Moreover, the Potency entry in assay [16], in assay [7], in assay [8], in [10], in assay [11] and in assay [15] was “inactive” throughout. For the same compound, the Potency entry in [12] and in assay [13] was “inactive” in each case. Besides, the result in assay [9] was inactive.
For `ClC(Br)Br`, the Potency result in assay [1], in [2], in [3], in assay [4], in assay [5] and in assay [6] was “inactive” throughout. The Potency entry in assay [17], in assay [16], in [7], in assay [8], in assay [10] and in [19] was “inactive” each time. For the same compound, the Potency entry in assay [11], in assay [15], in assay [12] and in assay [13] was “inactive” each time. Besides, the call in assay [18] and in [9] was inactive. Further, the activity change, positive = activation in assay [20] was 1.41%.
With `[O]=[Cd]`, the Potency result in assay [1], in [14], in assay [2], in assay [6], in assay [16] and in assay [7] was “inactive” in each case. In addition, the Potency result in assay [8], in assay [10], in assay [11], in assay [12] and in assay [13] was “inactive” in each case. In addition, the result in assay [18] and in assay [9] was inactive. Moreover, the activity change, positive = activation in [20] was -14%.
In the case of `CC(C)CP(=S)(S)CC(C)C`, the Potency result in assay [1], in [14], in assay [2], in assay [5], in assay [16] and in assay [8] was “inactive” throughout. The Potency result in [10], in [11], in assay [15], in assay [12] and in assay [13] was “inactive” each time. Moreover, the Potency in assay [4] was 3.44 µM (active); in assay [6], 2.73 µM (active). Also, in [9], the call was inactive.

Values taken from PubChem BioAssay (Tox21).
